Pf Dd2 inh: inhibitors of Plasmodium falciparum Dd2 growth; P. falciparum Dd2 growth, SYBR Green, 72 h; Potency, µM (top dose mostly 28.9 µM), for the others: at the highest dose activity, negative = inhibition, most hits filed as inhibitors; 120,000 compounds, 4.3% hits; active = well fitted inhibition curve with a large enough effect;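 also: plate controls were DMSO vehicle for no effect and reference drug for full effect; nearly all actives have a fitted effect of over 65% in size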
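Infected erythrocytes (Dd2, 0.3% parasitemia, 2.5% hematocrit final) are added to compound in RPMI-1640/Albumax II medium, grown 72 h at 37C in low oxygen, then lysed with saponin/Triton-X containing SYBR Green and read by fluorescence.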
* = called active by the depositor; i = inactive; [ ] = dose if it differs, or a comment. Shown is part of a subset that was picked to be rich in hits. Potency is read from the fitted curve at half-maximal effect.

SMILES	Pf Dd2 inh
CC(C)C1=NOC2(CCCN(Cc3ccccn3)C2)C1 (configuration not stated)	-13%[44.1 µM]
CCCC(=O)N1Cc2ccccc2CC2(CCN(C)C2)C1 (configuration not stated)	11µM*
O=[S+]([O-])(c1cccc(C(F)(F)F)c1)N1CC(Oc2ccc(F)cc2F)C1	13%
C#CCNC(=O)c1nc(-c2cccc(C(F)(F)F)c2)c2cnccn12	3.5µM*
CC(=O)NC1(C)CCN(Cc2cccc(-c3cccc4ncccc34)c2)C1 (configuration not stated)	i
O=C1NC(=NC2CCCCC2)C2(CCN(Cc3ccc(F)cc3)C2)N1c1cc(F)cc(F)c1 (configuration not stated)	1.8µM*
CN1CC(=O)N(C2CCCNCC2)Cc2c1ncnc2N1CCC(N2CCCC2)CC1 (configuration not stated)	19%
O=C(NCC1CC1)c1cccc(OC2CN(Cc3cccc(F)c3F)C2)c1	-21%
COc1ccc(C2CC(=O)N(Cc3ccc(F)cc3)c3ccccc3S2)cc1OC (configuration not stated)	22%
Cn1cc(CN2CCC(C(O)c3cccnc3)CC2)c(-c2ccc(C3CCCCC3)cc2)n1 (configuration not stated)	-8%
O=C1Cc2c(-c3ccccc3)n[nH]c2CN1CCOc1ccccc1	-21%[44.1 µM]
CCOC(=O)c1cnc(N2CCN(c3ccc(OC)cc3)CC2)c2ccccc12	12%
Brc1ccc(CN2CCC(c3nc4ncccc4[nH]3)C2)cc1 (configuration not stated)	-26%
Cc1ccc(-n2ncc(C(=O)N3CCN(c4ncccn4)CC3)c2C2CCN(C(=O)OC(C)(C)C)CC2)cc1	41%
C[S+](=O)([O-])N1Cc2ccccc2CC2(CCCN2Cc2ccncc2)C1 (configuration not stated)	6%
CCOc1nccnc1NC1CCN(S(=O)(=O)C2CC2)CC1	46%[5.79 µM]
Cn1ccc2c(C(=O)NCC3CCC(=O)N3)nc(-c3ccccc3O)cc21 (configuration not stated)	i
O=C(c1ccc(Cl)cc1)N1CC2(CCCN(Cc3ccccn3)C2)Cc2ccccc21 (configuration not stated)	-29%
CNC(=O)[C@@H]1C[C@H](Oc2cccnc2)CN1C(=O)CCCc1ccccc1	30%
COc1ccc(C(=O)N2CCC(n3cc(-c4nc(-c5ccccc5)no4)nn3)CC2)cc1	1.3µM*
COc1ccc(NC(=O)N2CCCC(c3nn[nH]n3)C2)cc1 (configuration not stated)	17%
N#Cc1ccc(CN2CC3(C2)NC(=O)c2ccccc2O3)cc1	i
CCCCN(CC)CCCNC(=O)Cn1ncc2c3ccccc3n(C)c2c1=O	i
Cc1ncc(CO)c2c1Oc1nc(-c3ccccc3Cl)nc(SCc3ccccc3F)c1C2	4.5µM*
O=C(c1ccsc1)N1CCN(c2cc(-c3ccc(Cl)cc3)[nH]n2)CC1	i
SMILES	Pf Dd2 inh
COc1ccc(CN2C(=O)[C@@H]3C[C@@H](O)CN3C3(CN(Cc4cnc[nH]4)C3)C2=O)cc1	-21%[44.1 µM]
CCOc1cc(C2C(C(=O)OC)=C(C)NC3=C2C(=O)c2ccccc23)ccc1OC (configuration not stated)	10µM*
O=C(CC1C(=O)NCCN1CC(c1ccccc1)c1ccccc1)NCc1ccoc1 (configuration not stated)	i
COc1ccc(C(=O)Nc2ccc3n(c2=O)C[C@H]2C[C@@H]3CN(S(=O)(=O)c3ccc(OC)cc3)C2)cc1	7%
Cc1cc(C)cc(C(=O)NCCn2ccn3nc(-c4ccc(C)cc4C)cc3c2=O)c1	-4%
CC(C)(C)CC(=O)N1CC[C@@H](CC(=O)O)[C@@H](CCN2CCN(c3cccc(C(F)(F)F)c3)CC2)C1	i
CCOC(=O)c1cccc(Nc2c3c(nc4ccccc24)CCC3)c1	10µM*
CCCc1noc(-c2ccn3c(CNC(=O)c4ccccc4OC)nnc3c2)n1	-10%
COc1ccc(NC(=O)c2nnn(-c3ccc(C(C)C)cc3)c2C)c(OC)c1	i
CC(=O)N1CCC2(CC1)CN(C(=O)NC(C)C)Cc1ccccc1O2	9%
CS(=O)(=O)c1ccc(OCC2(CNS(=O)(=O)c3ccc(F)cc3)C[C@@H](O)[C@@H](O)C2)cc1 (some centres not stated)	13%
COCCNC(=O)c1cc(C2CC2)nc2c1c(C1CCCNC1)nn2C (configuration not stated)	12%
C=CCn1cc2c3c(cccc31)[C@H](CC(C)C)N[C@H](C(=O)NCCN1CCOCC1)C2	i
O=C(Cn1c(=O)n(CC2CCC(C(=O)NCCc3ccccc3)CC2)c(=O)c2ccccc21)Nc1ccccc1 (configuration not stated)	-11%
CCOC(=O)C1=C(C)N=C2SC=C(CC(=O)N3CCC(C)CC3)N2C1c1cccc(OC)c1 (configuration not stated)	-18%
COc1ccc(-c2cc3c(c(OC)c2)OCCNC3)nn1	-9%
CCCCN(C)CCCNC(=O)Cn1ncc2c3ccccc3n(Cc3cc(C)ccc3C)c2c1=O	0.45µM*
CC[C@H]1CN2CC[C@H]1C[C@@H]2CNC(=O)CSCC(=O)O	7%[44.1 µM]
Cc1oc(-c2cccc(Cl)c2)nc1CSc1nncn2c1cc1occc12	145%[5.79 µM]
CCC[C@@H]1CN(CCC(=O)NCc2cccc(Cl)c2)C[C@H]1C(=O)O	-3%
COCCNC(=O)[C@H]1C[C@H](Oc2ccccc2)CN1C(=O)COC	25%
COc1cc2nc(Nc3cccc(F)c3)nc(N)c2cc1OC	2.2µM*
CCN(c1ccccc1)c1nnc(NC(=O)Nc2cccc(C(F)(F)F)c2)s1	-6%
COc1ccc(-c2cc(C[C@H]3CNCC[C@H]3CC(=O)N3CCN(C)CC3)no2)cc1	-19%[44.1 µM]
CCOc1ccc(-c2nc(C3CC(=O)N(c4ccc(OC)cc4)C3)no2)cc1 (configuration not stated)	-26%
SMILES	Pf Dd2 inh
Cc1cccc(N2CCN(C(=O)c3cc4c(=O)n(C)c5ccccc5c4s3)CC2C)c1 (configuration not stated)	5%
COc1ccc(C(=O)N2[C@@H]3CC[C@H]2CC(NC(=O)c2cnc(C)cn2)C3)c(OC)c1 (some centres not stated)	13%
CCOc1ccc(C(=O)N2CCc3cc(OC)c(OC)cc3C2COc2ccc3c(C)cc(=O)oc3c2)cc1OCC (configuration not stated)	3.2µM*
Cc1ccc(S(N)(=O)=O)cc1C(=O)N[C@H]1[C@H]2CCO[C@H]2[C@@H]1N1CCCC1	-3%
CNC(=O)[C@@H]1CN(C(=O)c2nn(C)c3ccccc23)C[C@H]1COC	-23%
COc1ccc(-c2noc(CSc3nnc(C)n3-c3ccc(C)cc3)n2)cc1OC	-10%
CCc1ccccc1NC(=O)Cn1c(SCc2ccc(F)cc2)nc2ccncc21	11%
COCCNc1c(-c2noc(C)c2C(=O)Nc2ccc(OC)nc2)cnn1C	2%[44.1 µM]
COCC(=O)N[C@H]1C[C@@H](Cc2cc(-c3ccc(OC)cc3)on2)C1(C)C	2µM*
CCOc1ccc(Cl)cc1CN(C)C(=O)C1CC(=O)N(CC)C1 (configuration not stated)	-9%
Cc1cnc(C(=O)N2[C@H]3CC[C@@H]2c2cnc(-c4ccc(F)cc4)nc2C3)cn1	i
COc1ccc(Cl)cc1NC(=O)N1CCC2(CC1)Oc1ccccc1C(=O)N2Cc1ccc(F)cc1	13µM*
Cc1cc(-c2ccccc2)nc(CN2CC[C@@](O)(C3CCC3)[C@H](C)C2)n1	10µM*
COc1ccc(Cl)cc1C(=O)NC1CCN(C(=O)c2cc3c(=O)[nH]c(C)cn3n2)CC1	5µM*

Screens from PubChem.
